Bioassay records as filed in PubChem BioAssay.
BL2 CD40 inh: CD40 pathway inhibition in BL2 cells; BL2 NF-kB luciferase reporter, CD40L-induced, 4 h; inhibition, % at 10 µM; 83,000 tested, 0.94% active; AID 1053188;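 active means mean inhibition of at least 50% with a set share of replicates also reaching that level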;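 further: 0% = neutral control wells and 100% = IKK inhibitor VII at 50 µM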
Active calls of the source: *; ! = a repeat was not active; [ ] = remark or other dose. Many of the other results were omitted from the sample, so hits are more common in it than they were.

SMILES	BL2 CD40 inh
O=C(Nc1nc2ccccc2s1)c1ccc(OCC2CCCO2)cc1 (centres undefined)	56*
O=C(C[C@H]1C[C@H]2c3cc(NC(=O)Cc4ccncc4)ccc3O[C@H]2[C@H](CO)O1)NCc1ccc(-c2ccccc2)cc1	-22[25 µM]
O=C(Nc1ccccn1)c1ccc2c(c1)OCCO2	-2
OCc1ccc(O)c2ncccc12	29
O=C(C1CC1)N1C[C@@H]2[C@H](c3ccccc31)[C@@H](CO)N2C(=O)c1ccccc1F	-8
CCC(=O)NC[C@@H]1[C@@H](c2ccccc2)[C@@H](CO)N1C(=O)C1CC1	1[25 µM]
Cc1ccc(OC(=O)CCC(=O)Oc2ccc(C)cc2C)c(C)c1	0
CC(C)C#Cc1ccc([C@H]2[C@H](CO)N3C(=O)CN(C(=O)Cc4ccccc4)C[C@@H]23)cc1	2[25 µM]
O=C(Nc1cccc(-c2nc3ccccc3s2)c1)c1ccc2c(c1)OCO2	-37
C/C=C/c1ccc(C2[C@@H]3CN(S(=O)(=O)c4ccccc4C)C[C@H]2N3)cc1 (some centres undefined)	2
COc1ccccc1-c1ccc([C@H]2[C@@H](C#N)N(C(=O)C3CC3)[C@H]2CO)cc1	-39
CCc1nc2ccc(C(=O)N3CCC(C(N)=O)CC3)cc2nc1CC	31
CC[C@H]1C/C=C\CCNC(=O)CCC(=O)N1	-8[25 µM]
CC(=O)Nc1ccc2oc(-c3ccccc3)nc2c1	-2
CC(C)(C)[S@@](=O)N1Cc2cc(C(=O)NCC(F)(F)F)nc(-c3cccc(-c4cccc(F)c4)c3)c2[C@H]1CCO	-13[25 µM]
C[C@H](CO)N1C[C@H](C)[C@H](CN(C)Cc2ccc(F)cc2)OCc2ccccc2-c2ccccc2C1=O	-6
COc1cccc(/C=N/NC(=O)N/N=C/c2cccc(OC)c2O)c1O	-59
CN1c2ccc(C#Cc3ccccc3)cc2[C@H]2[C@H](CCN2S(=O)(=O)c2ccccc2F)[C@H]1CO	3
COc1ccc(/C=N/Nc2ncccc2[N+](=O)[O-])c(OC)c1	68*
COc1ccc(S(=O)(=O)N(C)C[C@@H]2Oc3ncccc3C(=O)N([C@H](C)CO)C[C@@H]2C)cc1	-10[25 µM]
CNC[C@H]1OCc2ccccc2-c2c(n(C)c3ccccc23)C(=O)N([C@@H](C)CO)C[C@@H]1C	-5
O=C(Nc1nc2nc(-c3ccccc3)cc(-c3ccccc3)n2n1)c1ccco1	27
CN(C)C(=O)c1cc2c(c(-c3cccc(-c4ccccc4)c3)n1)[C@H](CCO)N([S@@](=O)C(C)(C)C)C2	23
Cc1ccc(S(=O)(=O)N2CCC(N3CCC(C)CC3)CC2)cc1	6
COc1ccccc1C(=O)NC1=NCCS1	-31
SMILES	BL2 CD40 inh
N#Cc1cccc(-c2ccc(C3[C@H]4CNC[C@@H]3N4Cc3cccc(F)c3)cc2)c1 (some centres undefined)	0[25 µM]
CC(=O)Nc1ccccc1OCC(=O)c1ccc2c(c1)OCO2	-56
CN1c2ccc(-c3cccc(F)c3)cc2[C@H]2[C@H](CCN2C(=O)c2ccncc2)[C@H]1CO	8[25 µM]
O=C(C[C@@H]1CC[C@H]2[C@@H](COC[C@@H](O)CN2S(=O)(=O)c2ccccc2)O1)NCCN1CCCCC1	4
COc1ccc(-c2nc(NC(=O)c3nc4nccc(C)n4n3)sc2C)cc1	3
OC(CN1CCCCC1)c1ccc(Br)cc1 (centres undefined)	2
S=C(Nc1ccccc1Oc1ccccc1)NC1CCCC1	9
Cn1ncc2c(N3CCOCC3)ncnc21	7
N#C[C@H]1[C@H](c2ccccc2-c2ccccc2)[C@@H](CO)N1C(=O)NC1CCCC1	28[25 µM]
O=C(c1ccc(-c2ccc(Cl)cc2)o1)N1CCN(c2ccc([N+](=O)[O-])cc2Cl)CC1	49*
CO[C@H]1CN(C)C(=O)c2cc(NC(=O)C3CCCCC3)ccc2OC[C@@H](C)N(Cc2cccnc2)C[C@@H]1C	-2[25 µM]
CO[C@H]1CN(C)C(=O)c2cc(NC(=O)c3ccccc3F)ccc2OC[C@@H](C)N(CC2CCOCC2)C[C@H]1C	-3[25 µM]
COc1ccc(/C=N\n2nnc3ccccc32)cc1	58*
CCCCCCCC[n+]1cccc2c3ccccc3ccc21	93*
COc1cccc(S(=O)(=O)N2CC[C@@H]3[C@@H](CO)Nc4ccc(C#Cc5ccccc5)cc4[C@@H]32)c1	0
C[C@H]1CN([C@@H](C)CO)C(=O)c2cc(-c3ccc(F)cc3)cnc2O[C@@H]1CN(C)S(C)(=O)=O	-12[25 µM]
COCC(=O)N1CC(=O)N2[C@H](CO)[C@H](c3ccc(C#CC4CC4)cc3)[C@H]2C1	-10[25 µM]
CCOC(=O)c1nn(-c2ccc(F)cc2)c(=O)cc1OCC(=O)Nc1cccc(C)c1	12
O=C1C(=C(c2ccccc2)N2CCOCC2)Cc2ccccc21	89*
O=C(c1ccc(Nc2nccc(-c3cc4ccccc4s3)n2)cc1)N1CCC(N2CCCC2)CC1	68*[25 µM]
CC(=O)N1[C@@H]2CN(CC(F)(F)F)C[C@H]1C2c1ccc(Br)cc1 (some centres undefined)	0
CN(C[C@H]1[C@H](c2ccccc2)[C@@H](CO)N1CC1CC1)C(=O)c1ccc(F)cc1	-10[25 µM]
COc1ccc(NC(=O)Nc2ccc3c(c2)C(=O)N([C@H](C)CO)C[C@H](C)[C@H](CN(C)Cc2ccc(C(F)(F)F)cc2)OCCCC[C@@H](C)O3)cc1	-2
N#C[C@H]1[C@@H](c2ccc(C#Cc3ccccc3F)cc2)[C@@H](CO)N1C(=O)C1CCCCC1	29
COc1ccc(C#Cc2ccc([C@@H]3[C@H](CO)N4C(=O)CN(C(=O)c5ccc(F)cc5)C[C@@H]34)cc2)cc1	1[25 µM]
SMILES	BL2 CD40 inh
C[C@H]1CCCCO[C@@H](CN(C)C(=O)C2CCCCC2)[C@@H](C)CN([C@@H](C)CO)C(=O)c2cc(NS(=O)(=O)c3ccccc3)ccc2O1	10[25 µM]
Oc1ccc2ccccc2c1CNc1cnc2ccccc2c1	54*
CCCNC(=O)N1C[C@@H]2[C@H](c3ccccc31)[C@H](CO)N2C(=O)Nc1ccc(F)cc1	17
CN(C)CC(=O)N1C[C@@H]2N[C@H](C1)C2c1ccc(-c2ccncc2)cc1 (some centres undefined)	-2[25 µM]
CS(=O)(=O)N1[C@@H](C#N)[C@H](c2ccc(C#Cc3cccc(F)c3)cc2)[C@@H]1CO	-24[25 µM]
CCCc1cn(CC[C@H]2CC[C@@H](NC(=O)C3CCCC3)[C@H](CO)O2)nn1	0
O=C(C[C@@H]1CC[C@@H]2[C@H](COC[C@H](O)CN2C(=O)c2ccc3c(c2)OCO3)O1)NCCN1CCCC1	-4
N#C[C@H]1[C@H](c2ccccc2C2=CCCCC2)[C@@H](CO)N1C(=O)c1cccc(F)c1	12[25 µM]
O=C(COc1ccc2c(c1)OCO2)Nc1nccs1	47*
Cc1ccccc1C(=O)N1CCC(C(=O)Nc2nc3ccc(F)cc3s2)CC1	56*
CC(=O)c1ccc(-c2cnc3c(NC=O)cc(-c4ccc(N5CCN(C)CC5)cc4)cn23)cc1	-25
O=S(=O)(c1ccccc1)N1[C@@H]2CNC[C@H]1C2c1ccc(/C=C/c2ccccc2)cc1 (some centres undefined)	51*!
Cc1ccc(CN2CC(C(=O)Nc3ncc(C)s3)CC2=O)cc1 (centres undefined)	78*
